Where “and” joins values, the source holds several entries; their conditions need not be identical. Equal values may be shown once. This is part of a sample that, as a whole, favours compounds with a hit. Of some 83,000 tested, about 20% had one in any assay.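 Cells were grown in 96-well plates and exposed to the test compound at a single concentration for 48 hours; results are reported as percent growth, with values below 10 considered active.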 Calls of active or inactive are those of the source.
What was measured:
Assay in all cases: NCI-60 one-dose screen, 48 h (100 = growth as untreated, 0 = no growth, -100 = all killed)
Settings in all cases: 10 µM
[1] = system: NCI-H23 lung
[2] = system: NCI-H226 lung
[3] = system: NCI-H322M lung
[4] = system: HOP-62 NSCLC
[5] = system: NCI-H460 lung
[6] = system: HOP-92 NSCLC
[7] = system: NCI-H522 lung
[8] = system: A549/ATCC NSCLC
[9] = system: 786-0 renal
[10] = system: COLO 205 colon

Structure (SMILES) | growth [1] | growth [2] | growth [3] | growth [4] | growth [5] | growth [6] | growth [7] | growth [8] | growth [9] | growth [10]
COS(=O)(=O)c1ccccc1 | 98.5% (inactive) | 107% (inactive) | 106% (inactive) | 102% (inactive) | 112% (inactive) | 105% (inactive) | 111% (inactive) | 105% (inactive) | 115% (inactive) | 113% (inactive)
COc1ccc(/C=C\[N+](=O)[O-])cc1OC | 83.9% (inactive) and 65.5% (inactive) | 101% (inactive) and 77.5% (inactive) | 129% (inactive) and 90.2% (inactive) | 107% (inactive) and 88% (inactive) | 45.6% (inactive) and 63.3% (inactive) | 92.8% (inactive) and 82.3% (inactive) | 80.6% (inactive) and 75.6% (inactive) | 67.9% (inactive) and 68.7% (inactive) | 96.4% (inactive) and 47.9% (inactive) | 
COc1cc2c(cc1OC)C13CCN4CC5=CCOC6CC(=O)N2C1C6C5CC43 (stereo unspecified) | 90% (inactive) and 100% (inactive) | 95.9% (inactive) and 95.7% (inactive) | 118% (inactive) and 144% (inactive) | 120% (inactive) and 102% (inactive) | 120% (inactive) and 83.2% (inactive) | 87.4% (inactive) | 105% (inactive) and 99.1% (inactive) | 99.4% (inactive) | 112% (inactive) and 99.6% (inactive) | 95.8% (inactive) and 89% (inactive)
O=[N+]([O-])c1ccc(N2CCOCC2)c2c1no[n+]2[O-] | 13.1% (inactive) | 35.7% (inactive) | 28.1% (inactive) | 8.11% (active) | 6.53% (active) | -31.9% (active) | -70.5% (active) | 21.4% (inactive) | -12.8% (active) | -53.1% (active)
NC(Cc1ccccc1)c1ccccc1 (stereo unspecified) | 97.7% (inactive) and 105% (inactive) | 91.9% (inactive) and 97.7% (inactive) | 102% (inactive) and 103% (inactive) | 105% (inactive) | 107% (inactive) and 111% (inactive) |  | 94.5% (inactive) | 111% (inactive) | 97.4% (inactive) and 98.4% (inactive) | 
CC12OOC(c3ccccc31)c1c2ccc2ccccc12 (stereo unspecified) | 32.7% (inactive) |  | 76.8% (inactive) | 73.3% (inactive) | -63.2% (active) | -61.9% (active) | -91.2% (active) | 65.4% (inactive) | 66.1% (inactive) | 
Cc1cc(C(C)(C)c2ccc(O)c(C)c2)ccc1O | 97.4% (inactive) |  | 93.4% (inactive) | 97.4% (inactive) | 110% (inactive) | 110% (inactive) | 83.8% (inactive) | 75.7% (inactive) | 102% (inactive) | 
COc1cc2c(c(OC)c1OC)-c1ccc(O)c(=O)cc1[C@@H](NC(C)=O)CC2 | 65.1% (inactive) | 68.9% (inactive) | 57.5% (inactive) | 28.9% (inactive) | 24.6% (inactive) |  |  | 31.9% (inactive) | 68.9% (inactive) | 72.6% (inactive)
CC(C)c1cc([N+](=O)[O-])cc([N+](=O)[O-])c1O | 102% (inactive) |  | 112% (inactive) | 98.5% (inactive) | 105% (inactive) | 75.1% (inactive) | 103% (inactive) | 103% (inactive) | 101% (inactive) | 
O=C1CCC(=O)N1SC(Cl)(Cl)Cl | 108% (inactive) |  | 106% (inactive) | 113% (inactive) | 108% (inactive) | 105% (inactive) | 80.4% (inactive) | 107% (inactive) | 106% (inactive) | 
COC(=O)C1C(O)C(C)C(O)C(C)/C=C\C=C(C)C(=O)Nc2c(C)c(OC(C)=O)c3c(c2O)C(=O)C(C)=C2OCOC(=C23)C(C)=CC(C)(O)C(O)C(C)C1O (stereo unspecified) | 97.6% (inactive) | 99.2% (inactive) | 106% (inactive) | 96.8% (inactive) | 111% (inactive) |  | 59.1% (inactive) | 98.5% (inactive) | 107% (inactive) | 
C[C@@H]1C[C@@H]([C@H](O)CC2CC(=O)NC(=O)C2)C(=O)[C@@H](C)C1 | -3.78% (active) | 11.6% (inactive) | 2.7% (active) | 3.86% (active) | 4.51% (active) |  | -15.6% (active) | 0.381% (active) | 0.349% (active) | 
C/C(=C\c1ccc(Cl)c(Cl)c1)[N+](=O)[O-] | 44.6% (inactive) and 94.8% (inactive) |  | 94.6% (inactive) and 100% (inactive) | 86.9% (inactive) | 55.6% (inactive) and 105% (inactive) | -29.8% (active) and 89.5% (inactive) | -87.3% (active) and 82.6% (inactive) | 74.3% (inactive) and 76.6% (inactive) | 45.8% (inactive) and 94.9% (inactive) | 
C/C1=C\[C@H](C)C[C@H](C)OC(=O)C[C@H](c2ccc(O)cc2)NC(=O)[C@@H](Cc2c(Br)[nH]c3ccccc23)N(C)C(=O)[C@H](C)NC(=O)[C@@H](C)C1 | -4.18% (active) | -6.93% (active) | 8.82% (active) | -40.4% (active) | -13% (active) |  | -62.5% (active) | 3.5% (active) | -55.9% (active) | 
Cc1cc([N+](=O)[O-])c2ccccc2[n+]1[O-] | -25.5% (active) and -33.7% (active) |  | -15.3% (active) and -45.7% (active) | -20.4% (active) and -36.8% (active) | -26.5% (active) and -38.4% (active) | -8.69% (active) and -36.2% (active) | -38.1% (active) and -83% (active) | -23.4% (active) and -36.1% (active) | -31.9% (active) and -30.8% (active) | 
Oc1ccccc1-c1ccccc1 | 98.9% (inactive) and 104% (inactive) |  | 91.5% (inactive) and 109% (inactive) | 101% (inactive) and 103% (inactive) | 104% (inactive) | 98.7% (inactive) and 112% (inactive) | 95.2% (inactive) | 100% (inactive) and 95.8% (inactive) | 105% (inactive) | 
O=C(CBr)Nc1ccc(Cl)cc1 | 81.2% (inactive) | 91.2% (inactive) | 101% (inactive) |  | 106% (inactive) | 91.9% (inactive) | -67.2% (active) | 100% (inactive) | 56.6% (inactive) | 
O=C(CCl)Nc1ccc(Cl)cc1 | 28.4% (inactive) |  | 78.3% (inactive) | 75.1% (inactive) | 99.8% (inactive) | 57.8% (inactive) | -96.3% (active) | 85.1% (inactive) | 44.7% (inactive) | 
Cn1c(O)c(N=O)c(=O)n(C)c1=O | 94.4% (inactive) and 95.1% (inactive) |  | 97.1% (inactive) and 101% (inactive) | 101% (inactive) and 90.9% (inactive) | 110% (inactive) and 102% (inactive) | 101% (inactive) and 85.9% (inactive) | 91% (inactive) and 74.7% (inactive) | 107% (inactive) and 98.1% (inactive) | 104% (inactive) and 93.3% (inactive) | 
CN(CCCl)c1ccc(/C=C/C2=[N+](C)c3ccccc3C2(C)C)cc1 | 9.42% (active) |  | 46.7% (inactive) | 41.1% (inactive) | 17.7% (inactive) | 31.1% (inactive) | 30.4% (inactive) | 31.8% (inactive) | 57.6% (inactive) | 
COC1CC2C=C(C)/C=C/C=C/C(=O)NC(c3ccccc3)C/C=C/CCC(O)CC(=O)C2=C1O (stereo unspecified) | -73.5% (active) | -61.6% (active) | -92.8% (active) | -91.6% (active) | -73.3% (active) | -86.6% (active) |  | -82.7% (active) | -94.3% (active) | -79.1% (active)
C=NCC#N | 97.8% (inactive) and 97.9% (inactive) |  | 107% (inactive) and 118% (inactive) | 93.2% (inactive) and 93.4% (inactive) | 102% (inactive) and 120% (inactive) | 97.6% (inactive) | 68.8% (inactive) and 103% (inactive) | 110% (inactive) and 104% (inactive) | 99.4% (inactive) and 103% (inactive) | 113% (inactive) and 111% (inactive)
COc1ccccc1/C=C/[N+](=O)[O-] | 74.9% (inactive) | 96.1% (inactive) | 102% (inactive) | 97.1% (inactive) | 74.4% (inactive) |  | 62.6% (inactive) | 75.5% (inactive) | 93.1% (inactive) | 
CC[C@@H](C)[C@@H]1NC(=O)C(NC(=O)C(CC(C)C)N(C)C(=O)C2CCCN2C(=O)C(C)O)C(C)OC(=O)C(Cc2ccc(OC)cc2)N(C)C(=O)C2CCCN2C(=O)C(CC(C)C)NC(=O)C(C)C(=O)C(C(C)C)OC(=O)C[C@H]1O (stereo partly specified) | -46.2% (active) |  | -16.5% (active) | -42.9% (active) | -49.7% (active) | -41.9% (active) | -43.2% (active) | -80.2% (active) | -37.9% (active) | 
CC(C)C1(NC(=O)C2CC3c4cccc5[nH]cc(c45)CC3N(C)C2)OC2(O)C3CCCN3C(=O)C(Cc3ccccc3)N2C1=O (stereo unspecified) | 99.4% (inactive) | 103% (inactive) | 118% (inactive) | 110% (inactive) | 109% (inactive) |  | 82.1% (inactive) | 107% (inactive) | 96.3% (inactive) | 
Oc1c(Cl)cc(Cl)c2ccccc12.[Cu+2] | 91.4% (inactive) |  | 92.1% (inactive) | 108% (inactive) | 99.4% (inactive) | 104% (inactive) | 71.2% (inactive) | 111% (inactive) | 116% (inactive) | 
C=C1C(=O)O[C@@H]2C[C@@H](C)[C@@H]3C=CC(=O)[C@@]3(C)[C@@H](O)[C@H]12 | -36.3% (active) | -38.6% (active) | -24.7% (active) | -44.6% (active) | -26.4% (active) |  | -81.2% (active) | -3.45% (active) | -71.6% (active) | -95% (active)

Source: PubChem BioAssay (NCI)
